High-throughput results as filed in PubChem.
eIF4H FP inh: inhibitors of RNA binding by human eIF4H | hit rate 0.94% among 290,000 | AID 2012 | Q15056 | eIF4H fluorescence polarization binding assay | inhibition, % at 35 µM;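 note: calls also rest on retests at 20 µM and on dose response follow-up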
PABP polyA inh: blocks human PABP binding to poly(A) RNA; fluorescence polarization; P11940; AID 2014; hit rate 1% among 290,000; calls only at 35 µM;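 note: calls also rest on retests at 20 µM and on dose response follow-up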
PABP1 MLLE inh: blocks PAM2 peptide binding to the PABP1 MLLE domain | P11940 | GST-MLLE / FITC-PAM2 fluorescence polarization | inhibition, % at 20 µM | hit rate 0.36% among 360,000 | AID 588489; in the data active = inhibition above about 35%, passing the limit was not always enough
eIF4E-4G inh: blocks eIF4E binding to eIF4G; TR-FRET eIF4E-eIF4GI(517-606) binding, 2 h; AID 782; inhibition, % at 21.7 µM; P63073+Q04637; hit rate 0.37% among 220,000;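 active = inhibition above about 30%, limit read from the data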
Target sequence (P63073 whole entry, looked up): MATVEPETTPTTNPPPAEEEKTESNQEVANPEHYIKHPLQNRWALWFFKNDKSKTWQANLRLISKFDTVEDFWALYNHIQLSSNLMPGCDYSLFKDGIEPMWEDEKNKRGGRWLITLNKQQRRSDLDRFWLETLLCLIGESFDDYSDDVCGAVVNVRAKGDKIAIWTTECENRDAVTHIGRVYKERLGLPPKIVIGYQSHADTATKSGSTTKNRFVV
Target sequence (Q04637 whole entry, looked up): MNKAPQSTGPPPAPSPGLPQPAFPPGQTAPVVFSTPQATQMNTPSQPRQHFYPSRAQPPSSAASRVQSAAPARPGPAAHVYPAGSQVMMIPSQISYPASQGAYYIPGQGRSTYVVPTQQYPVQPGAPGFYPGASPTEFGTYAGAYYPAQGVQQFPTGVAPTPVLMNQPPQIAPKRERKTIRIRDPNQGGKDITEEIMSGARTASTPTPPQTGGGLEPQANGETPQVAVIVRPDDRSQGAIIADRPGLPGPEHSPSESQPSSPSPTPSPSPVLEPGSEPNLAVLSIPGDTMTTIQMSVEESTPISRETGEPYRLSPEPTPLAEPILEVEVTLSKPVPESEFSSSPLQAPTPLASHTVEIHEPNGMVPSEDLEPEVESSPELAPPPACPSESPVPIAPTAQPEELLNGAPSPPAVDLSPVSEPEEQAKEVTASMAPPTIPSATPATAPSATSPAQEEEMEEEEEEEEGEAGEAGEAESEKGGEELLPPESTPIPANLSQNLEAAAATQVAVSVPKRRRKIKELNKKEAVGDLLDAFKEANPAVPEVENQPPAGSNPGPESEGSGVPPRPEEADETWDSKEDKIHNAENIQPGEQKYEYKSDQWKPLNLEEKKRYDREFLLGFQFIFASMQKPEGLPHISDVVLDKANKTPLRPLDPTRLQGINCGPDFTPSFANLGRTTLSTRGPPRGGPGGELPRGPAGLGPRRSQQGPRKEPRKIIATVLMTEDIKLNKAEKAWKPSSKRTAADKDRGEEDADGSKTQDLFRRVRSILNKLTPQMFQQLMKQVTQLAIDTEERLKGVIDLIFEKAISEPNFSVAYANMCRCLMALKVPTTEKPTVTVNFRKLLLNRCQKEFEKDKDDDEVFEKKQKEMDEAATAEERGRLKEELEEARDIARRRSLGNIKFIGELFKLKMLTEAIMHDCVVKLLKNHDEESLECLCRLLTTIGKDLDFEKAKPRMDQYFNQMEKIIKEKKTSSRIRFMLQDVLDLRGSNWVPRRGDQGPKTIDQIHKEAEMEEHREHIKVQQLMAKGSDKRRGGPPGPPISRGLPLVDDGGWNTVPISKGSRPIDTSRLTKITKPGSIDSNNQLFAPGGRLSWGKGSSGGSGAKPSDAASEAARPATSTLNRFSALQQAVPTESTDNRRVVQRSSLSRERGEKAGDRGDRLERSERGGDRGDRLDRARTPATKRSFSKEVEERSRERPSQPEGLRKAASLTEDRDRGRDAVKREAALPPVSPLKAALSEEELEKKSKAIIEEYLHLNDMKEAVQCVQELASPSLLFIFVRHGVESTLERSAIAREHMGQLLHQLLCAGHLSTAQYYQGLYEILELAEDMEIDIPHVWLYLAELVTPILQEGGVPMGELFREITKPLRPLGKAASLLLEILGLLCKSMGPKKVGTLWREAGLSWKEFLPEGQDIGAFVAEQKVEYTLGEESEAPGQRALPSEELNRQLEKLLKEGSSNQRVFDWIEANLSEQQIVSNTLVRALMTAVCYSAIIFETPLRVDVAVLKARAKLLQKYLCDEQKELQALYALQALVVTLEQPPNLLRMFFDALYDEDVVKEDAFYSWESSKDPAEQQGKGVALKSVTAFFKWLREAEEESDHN
Hits are given with their value; [ ] = another dose, or the depositor's remark. Rows were chosen to be rich in hits. Some 1.5% of all compounds tested hit in one or more screens of this group. Unless noted, the rule behind the calls is not given here.

Screening CCC(=O)Oc1ccc2c(c1)O/C(=C\c1ccco1)C2=O returned eIF4H FP inh inconclusive, PABP polyA inh inconclusive, PABP1 MLLE inh inactive and eIF4E-4G inh inactive.
Screening C/C(=N\Nc1ccc(C(=O)O)cc1)c1nc2ccccc2n1C returned eIF4H FP inh active, PABP polyA inh active and eIF4E-4G inh inactive.
`Cc1cc2ccccc2n1CCNC(=O)Cc1cccc2ccccc12` gave eIF4H FP inh inactive, PABP polyA inh inactive, PABP1 MLLE inh inactive and eIF4E-4G inh inactive.
CCOC(=O)c1c(Nc2ccc(Cl)cc2)sc(/C=C2\C=Nc3ccccc32)c1O was read as eIF4H FP inh inconclusive, PABP polyA inh active, PABP1 MLLE inh inactive and eIF4E-4G inh inactive.
COC(=O)CNC(=O)C1CC(=O)N(CCc2ccc(F)cc2)C1 (configuration not stated) was read as eIF4H FP inh inactive, PABP polyA inh inactive and PABP1 MLLE inh inactive.
Cc1cc2ccccc2n1CCNC(=O)C(C)(C)C was read as eIF4H FP inh inactive, PABP polyA inh inactive, PABP1 MLLE inh inactive and eIF4E-4G inh inactive.
`COc1cc(/C=N/Nc2nc(-c3ccc(S(=O)(=O)N(C)C)cc3)cs2)ccc1O` gave eIF4H FP inh inactive, PABP polyA inh inactive, PABP1 MLLE inh inactive and eIF4E-4G inh 44.
`Fc1cccc(Cl)c1C1Nc2cccc3cccc(c23)N1` gave eIF4H FP inh 96, PABP polyA inh active and PABP1 MLLE inh inactive.
Screening N#Cc1c(N)nc(SCC(=O)C23CC4CC(CC(C4)C2)C3)c(C#N)c1-c1ccc(Cl)cc1 returned eIF4H FP inh inactive, PABP polyA inh inactive, PABP1 MLLE inh inactive and eIF4E-4G inh inactive.
`O=C(O)[C@H](Cc1ccccc1)NC(=O)N1CCN(c2ccc(F)cc2)CC1` gave eIF4H FP inh inactive, PABP polyA inh inactive, PABP1 MLLE inh inactive and eIF4E-4G inh inactive.
`O=C(O)C1Nc2c(Cl)cc(Cl)cc2C2C=CCC12` (configuration not stated) gave eIF4H FP inh 84.3, PABP polyA inh active and PABP1 MLLE inh inactive.
Cc1cnc(CN2CCc3c([nH]c4ccccc34)C2CC(C)C)[nH]1 (configuration not stated) was read as eIF4H FP inh inactive, PABP polyA inh active, PABP1 MLLE inh inactive and eIF4E-4G inh inactive.
Cn1c2ccccc2c2nnc(SCc3nnc(-c4ccccc4)o3)nc21 was read as eIF4H FP inh inactive, PABP polyA inh active and eIF4E-4G inh inactive.
For N#Cc1c(-c2ccco2)cc(-c2ccc(F)cc2)nc1N the results were eIF4H FP inh 62.1, PABP polyA inh active and PABP1 MLLE inh inactive.
For CCN(CC)CCCN1C(=O)C(=O)/C(=C(/O)c2ccc(C)cc2)C1c1ccccn1 (configuration not stated) the results were eIF4H FP inh 3.1, PABP polyA inh active, PABP1 MLLE inh inactive and eIF4E-4G inh inactive.
CC1=C(C(=O)N2CCOCC2)CC(CC(=O)NCCCCc2ccccc2)C(=O)N1Cc1ccc(C(C)(C)C)cc1 (configuration not stated) was read as PABP1 MLLE inh inactive.
For COc1cc(C(=O)NNC(=S)NC(=O)c2ccc(Cl)cc2)cc(OC)c1OC the results were eIF4H FP inh 11.5, PABP polyA inh inactive, PABP1 MLLE inh inactive and eIF4E-4G inh inactive.
Screening Cc1noc(C)c1-c1ccc(C(=O)NC2CCCCC2)c2occc12 returned PABP1 MLLE inh inactive.
`CCOC(=O)CC(=O)CSc1nc(N)c(C#N)c(-c2ccc(Cl)cc2)c1C#N` gave eIF4H FP inh 114, PABP polyA inh active, PABP1 MLLE inh inactive and eIF4E-4G inh inactive.
For CCc1c(C)sc(NC(=O)c2ccco2)c1C(=O)N1CCCCC1 the results were eIF4H FP inh inactive, PABP polyA inh inactive, PABP1 MLLE inh inactive and eIF4E-4G inh inactive.
N#Cc1c(NC(=O)c2ccncc2)sc2c1CCC2 was read as eIF4H FP inh 50.6, PABP polyA inh active, PABP1 MLLE inh inactive and eIF4E-4G inh inactive.
COc1cc(/C=C2\C(=O)N(c3ccccc3)N=C2C)ccc1Oc1ccc([N+](=O)[O-])cc1[N+](=O)[O-] was read as eIF4H FP inh active, PABP polyA inh active, PABP1 MLLE inh inactive and eIF4E-4G inh inactive.
Screening COc1cc2cc(CN(Cc3nnnn3Cc3ccccc3)CC3CCCO3)c(=O)[nH]c2cc1OC (configuration not stated) returned eIF4H FP inh 54, PABP polyA inh active, PABP1 MLLE inh inactive and eIF4E-4G inh inactive.
`COCCNC(=S)N(CCO)Cc1cc2cc3c(cc2[nH]c1=O)OCCO3` gave eIF4H FP inh inactive, PABP polyA inh inactive and PABP1 MLLE inh 39.3.
Screening COc1ccccc1-n1c(N)c(C(N)=O)sc1=S returned eIF4H FP inh inactive, PABP polyA inh inactive, PABP1 MLLE inh 41.4 and eIF4E-4G inh inactive.
